# Data from PubChem BioAssay (NCATS).
# Results filed as inconclusive are left out. Unmarked numbers belong to inactive results. Activity calls are given as the source filed them. Calls follow the shape of the dose curve; as a rule, active = well fitted cell-killing curve with a large enough effect; inconclusive = small, poorly fitted or top-dose-only effect, or effect the other way; inactive = no such curve, though single readings can be large or run the other way.
# Key:
# [1] = Viability qHTS for spleen associated tyrosine kinase inhibitor (SYKi) naive MV4-11 cells (AID 1963823); details: MV4-11 AML viability, CellTiter-Glo luminescence, 72 h; series mostly up to 45 µM; also: nearly all actives have a fitted effect of over 40% in size
# How it was run: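 Luminescence from CellTiter-Glo, developed 10 min at room temperature, gave viability of MV4-11 cells never exposed to SYK inhibitor. Cells (500/well) had been incubated with compounds for 72 hr under standard culture conditions.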
# [2] = Viability qHTS for spleen associated tyrosine kinase inhibitor (SYKi) drug resistant MV4-11 cells (AID 1963824); details: SYKi-resistant MV4-11 viability, CellTiter-Glo, 72 h; series mostly up to 45 µM; also: nearly all actives have a fitted effect of over 35% in size
# How it was run: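 SYK inhibitor-resistant MV4-11 AML cells, 500 per well, added to predispensed compounds and incubated 72 hr at 37 C, 5% CO2. Viability measured by CellTiter-Glo luminescence after 10 min at room temperature.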
# Potency is read from the fitted curve at half-maximal effect.
Compound,viability (% of control) [1],"viability, % of control [2]",Potency [1],Potency [2]
CCC/C=C/C(=O)O[C@H]1CC(C)(C)CC2[C@]13[C@H](O)O[C@@]21CCC2[C@@]4(C)CC[C@H](O[C@@H]5O[C@H](C(=O)O)[C@@H](O)[C@H](O[C@@H]6O[C@H](CO)[C@H](O)[C@H](O)[C@H]6O[C@@H]6O[C@@H](C)[C@H](O)[C@@H](O)[C@H]6O[C@@H]6OC[C@](O)(CO)[C@H]6O)[C@H]5O[C@@H]5O[C@H](CO)[C@H](O)[C@H](O)[C@H]5O)C(C)(C)C4CC[C@@]2(C)[C@]1(C)C[C@H]3OC(C)=O (stereo not given in full),57.2% [at 9.25 µM],66.3% [at 9.25 µM],,
C=C[C@H]1[C@H](O[C@@H]2O[C@H](CO)[C@@H](O)[C@H](O)[C@H]2O)OC=C(C(=O)OC)[C@H]1CC=O,,,inactive,inactive
COC(=O)C1=COC(O[C@@H]2O[C@H](CO)[C@@H](O)[C@H](O)[C@H]2O)[C@@H]2[C@@](C)(O)[C@@H](OC(=O)/C=C/c3ccccc3)C[C@]12O (stereo not given in full),,,inactive,inactive
CC(=O)O[C@H]1[C@H](Oc2ccccc2COC(=O)C2(O)C=CCCC2=O)O[C@H](CO)[C@@H](O)[C@@H]1O (stereo not given in full),,,inactive,inactive
C[C@@H]1O[C@@H](O[C@H]2[C@H](O[C@H]3CC[C@@]4(C)C(CC[C@]5(C)C4CC=C4C6CC(C)(C)CC[C@]6(C(=O)O[C@@H]6O[C@H](CO[C@@H]7O[C@H](CO)[C@@H](O[C@@H]8O[C@@H](C)[C@H](O)[C@@H](O)[C@H]8O)[C@H](O)[C@H]7O)[C@@H](O)[C@H](O)[C@H]6O)CC[C@]45C)[C@]3(C)CO)OC[C@H](O)[C@@H]2O)[C@H](O)[C@H](O)[C@H]1O (stereo not given in full),69.6% [at 9.25 µM],88.1% [at 9.25 µM],,
C=CC(C)(O)CC/C=C(\C)COC1O[C@H](CO)[C@@H](O)[C@H](O)[C@H]1O (stereo not given in full),,,inactive,inactive
COc1cc2c(cc1O)CC[C@H]1[C@@H]2CC[C@]2(C)[C@H](O)CC[C@@H]12,,,0.58 µM (active),0.731 µM (active)
COC(=O)[C@]1(C)CCC[C@@]2(C)[C@@H]3CC[C@@H]4C[C@@]3(CC[C@@H]21)C[C@H]4C(=O)O,,,inactive,inactive
C[C@@H]1CN(CCCn2c3ccccc3c3ccccc32)C[C@H](C)N1,,,23.7 µM (active),26.6 µM (active)
CC(=O)c1c(C)cccc1O[C@@H]1O[C@H](CO)[C@@H](O)[C@H](O)[C@H]1O,,,inactive,inactive
CC(O)(C(=O)C1CC1(CO)COC1OC(CO)C(O)C(O)C1O)C1C(O)CC2C3CC=C4CC(O)CC(O)C4(C)C3C(O)CC21C (stereo not given),,,0.217 µM (active),0.217 µM (active)
O=C(NNc1nc2cc(F)ccc2n2cccc12)c1cnccn1,,,0.82 µM (active),0.731 µM (active)
CC(C)c1cc(C(=O)N2CC[C@H](NC(=O)C3CC3)C2)n[nH]1,,,inactive,inactive
Cc1cccc(/C=N/Nc2cc(N3CCOCC3)n3nc(-c4ccncc4)cc3n2)c1,,,1.03 µM (active),0.291 µM (active)
Cc1ccc(C(=O)Nc2noc3ccccc23)cc1,,,inactive,10.3 µM (active)
COc1cc(-c2ncn(/C=C\C(=O)OC(C)C)n2)cc(C(F)(F)F)c1,,,0.103 µM (active),0.164 µM (active)
CO[C@@H]1CC(OC2CCC3(C)C(CCC45CCC(C6=CC(=O)OC6)C(C)(CCC43)C5=O)C2)O[C@H](C)[C@@H]1O[C@@H]1O[C@H](CO[C@@H]2O[C@H](CO)[C@@H](O)[C@H](O)[C@H]2O)[C@@H](O)[C@H](O)[C@H]1O (stereo not given in full),,,0.873 µM (active),0.778 µM (active)
C/C1=C/CCC2=CC(OC2=O)C(C)(C)/C=C/C1=O (stereo not given),,,0.517 µM (active),0.517 µM (active)
N=C(N)c1ccc2nc(-c3cc(CC(=O)NC(CC(=O)O)C(=O)O)cc(-c4cc(S(N)(=O)=O)ccc4O)c3O)[nH]c2c1 (stereo not given),,,inactive,inactive
CN(C)c1nc2c(Br)c(Br)c(Br)c(Br)c2[nH]1,,,11.6 µM (active),8.2 µM (active)
CS(=O)(=O)c1ccccc1N1CCN(c2nc3c(c(=O)[nH]2)CSCC3)CC1,,,inactive,inactive
N#C[C@@H]1C[C@H](F)CN1C(=O)CNC1[C@H]2CN(C(=O)c3ccc(F)cc3)C[C@@H]12 (stereo not given in full),,,inactive,inactive
C=C(NC(=O)C(=C)NC(=O)c1csc(C2=NC3c4csc(n4)C4NC(=O)c5csc(n5)C(C(C)(O)C(C)O)NC(=O)C5CSC(=N5)/C(=C/C)NC(=O)C(C(C)O)NC(=O)c5csc(n5)C3(CC2)NC(=O)C(C)NC(=O)C(=C)NC(=O)C(C)NC(=O)C(C(C)CC)NC2C=Cc3c(C(C)O)cc(nc3C2O)C(=O)OC4C)n1)C(N)=O (stereo not given),,,1.3 µM (active),0.58 µM (active)
CS(=O)(=O)c1ccc([C@@H](C[C@H]2CCC(=O)C2)C(=O)Nc2cnccn2)cc1Cl,,,15.8 µM (active),15.8 µM (active)
CC(C)=CC/C=C(\C)[C@H]1CC[C@]2(C)[C@@H]1[C@H](O)C[C@@H]1[C@@]3(C)CC[C@H](O)C(C)(C)[C@@H]3[C@@H](O[C@@H]3O[C@H](CO)[C@@H](O)[C@H](O)[C@H]3O)C[C@]12C,,,inactive,inactive
O=C(NCCCCN1CCN(c2cccc(Cl)c2Cl)CC1)c1cc2ccccc2s1,,,23.1 µM (active),23.1 µM (active)
C[C@@H]1CC[C@]2(C(=O)O[C@@H]3O[C@H](CO)[C@@H](O)[C@H](O)[C@H]3O)CC[C@]3(C)C(=CCC4[C@@]5(C)C[C@@H](O)[C@H](O)[C@@](C)(C(=O)O[C@H]6[C@H](O)C[C@@]7(C)C(CC[C@]8(C)C7CC=C7[C@H]9[C@](C(=O)O[C@@H]%10O[C@H](CO)[C@@H](O)[C@H](O)[C@H]%10O)(CC[C@@H](C)[C@@]9(C)O)CC[C@]78C)[C@@]6(CO)C(=O)O)C5CC[C@]43C)[C@@H]2[C@]1(C)O (stereo not given in full),65.2% [at 9.25 µM],103% [at 9.25 µM],,
Cc1cc(O)c(C(C)C)cc1O[C@@H]1O[C@H](CO)[C@@H](O)[C@H](O)[C@H]1O,,,inactive,inactive
C[C@@]12C[C@]3(O)O[C@H](O1)[C@]1(COC(=O)c4ccccc4)[C@H]3C[C@@]12O[C@@H]1O[C@H](CO)[C@@H](O)[C@H](O)[C@H]1O,,,inactive,inactive
C=C1C(=O)O[C@@H]2/C=C(\C)CC/C=C(\C)CC[C@@H]12,,,7.31 µM (active),2.59 µM (active)
